High-throughput results (PubChem)
TGFb inhibitor: inhibitors of TGF-b signaling; HepG2 CAGA-GFP TGF-b/SMAD3 reporter, GFP fluorescence, 18 h; TGF-beta stimulated, 500 pg/mL final; Potency, µM (doses to about 46.1 µM), for the others: at the highest dose activity, negative = inhibition, most hits filed as inhibitors; hit rate 1.2% among 410,000; AID 588855; further: potency means the concentration at half of the fitted maximal effect; on the % scale 0 is the no-effect control and ±100 the full control effect; nearly all actives have a fitted effect of over 65% in size
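First, reporter cells (HEPG2 CAGA-GFP) rested 2 h at 37 degrees C. Next, compounds were pinned in and TGF-beta added to 500 pg/mL final. After 18 h, GFP was imaged per cell and summed per well.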
DRD3 agonist: agonists of human D3 dopamine receptor. P35462. D3R DiscoveRx beta-arrestin cells, luminescence, 90 min. max activation, %. hit rate 0.58% among 410,000. AID 652048; in the data active means max activation above about 30%; further: 0% is about no effect
Target sequence (P35462 whole entry, looked up): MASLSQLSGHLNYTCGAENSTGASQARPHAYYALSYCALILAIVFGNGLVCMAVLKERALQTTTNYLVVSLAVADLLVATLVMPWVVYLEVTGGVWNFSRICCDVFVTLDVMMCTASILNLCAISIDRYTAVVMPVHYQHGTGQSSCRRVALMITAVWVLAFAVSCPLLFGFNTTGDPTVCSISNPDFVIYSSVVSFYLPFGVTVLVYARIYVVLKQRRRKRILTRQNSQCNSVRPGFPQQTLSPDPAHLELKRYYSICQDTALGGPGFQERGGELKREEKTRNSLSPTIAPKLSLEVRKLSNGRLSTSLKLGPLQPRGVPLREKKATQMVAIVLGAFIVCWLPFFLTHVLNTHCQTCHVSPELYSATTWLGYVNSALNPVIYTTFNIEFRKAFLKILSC
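Agonist-mode cell screen: cells plated at 1500/well and incubated overnight at 37 °C, then exposed to library compounds for 90 min at 37 °C. Detection reagent was added for 30–60 min at room temperature, and luminescence was read.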
HepG2 tox: kills HepG2 cells in TGF-b inhibitor counter-screen; HepG2 CAGA-GFP viability, ATP luminescence, 18 h; Potency, µM (doses to about 46.1 µM), for inactives: at the top dose activity change, negative = cytotoxicity, most hits filed as cytotoxic; hit rate 0.76% among 410,000; further: potency means the concentration at half of the fitted maximal effect
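CellTiter-Glo luminescence gave cytotoxicity after 18 hours at 37 degrees C. The cells were HepG2 CAGA-GFP in 1% FBS DMEM, stimulated with 500 pg/mL TGF-beta after compound addition. %Activity was normalised to no-cell wells (complete cell-killing) and DMSO (no toxicity), and curves were fitted and classified.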
ATXN viability: viability counter-screen for ATXN expression inhibitors; S2 cells (HEK-293 line with an ATXN2-luciferase reporter) viability, CellTiter-Fluor protease fluorescence, 24 h; Potency, µM (series often up to 56.7 µM), actives largely listed as cytotoxic; hit rate 0.49% among 400,000; AID 651635; further: potency means the concentration at half of the fitted maximal effect; nearly all actives have a fitted effect of over 40% in size
ATXN2 expr inh: reduces ATXN2 reporter expression in HEK-293 cells. HEK-293 ATXN2-luciferase reporter, luminescence, 24 h. Potency, µM (doses to about 57 µM), without a hit: at the highest dose activity change, negative = inhibition, actives largely listed as inhibitors. hit rate 0.72% among 360,000. AID 1745845; further: potency means the concentration at half of the fitted maximal effect; on the % scale 0 is the no-effect control and ±100 the full control effect; nearly all actives have a fitted effect of over 55% in size
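ATXN2-luciferase reporter cells (luciferase flanked by upstream and downstream ATXN2 gene portions) were treated 24 h at 37 °C with compounds at up to 57 uM. SteadyGlo luminescence gave expression; GF-AFC fluorescence gave viability.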
D3 antag: blocks the human D3 dopamine receptor. P35462. D3R cells, DiscoveRx beta-arrestin luminescence, antagonist mode; active compounds read low. max response, negative = inhibition, %. hit rate 2.5% among 360,000; in the data active means max response below about -50%; inconclusive means no clear call, values can overlap the other calls; further: on the % scale 0 is the no-effect control and ±100 the full control effect
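Cells expressing the human receptor were seeded at 1500 cells/well, incubated overnight at 37 degrees C in 5% CO2, then exposed to library compounds with dopamine controls for 90 minutes at 37 degrees C before luminescent detection.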
* = called active by the depositor; i = inactive; ? = inconclusive; . = not tested or not shown; ! = a repeat was not active. Compounds with a hit are over-represented: about 4.7% of the library has one in this group of screens. Unless noted, the call rests on the fitted dose curve; in most records, active means well fitted curve in the direction sought with a large enough effect; inconclusive means small, poorly fitted or top-dose-only effect, or another doubt; inactive means no such curve, though single readings can be large; an effect the other way counts as inactive or inconclusive.

SMILES	TGFb inhibitor	DRD3 agonist	HepG2 tox	ATXN viability	ATXN2 expr inh	D3 antag
Cc1ccccc1C(=O)N1CCN(c2ccc(NC(=O)c3ccc4c(c3)OCCO4)cc2)CC1	-7%	26	-12%	?	28µM*	56
CC1C/C(=C/c2ccccn2)C(=O)/C(=C/c2ccccn2)C1 (stereo unspecified)	1.3µM*	-22	-108%	.	?	-60*
O=C(c1cccc([N+](=O)[O-])c1)N1CCN(S(=O)(=O)/C=C/c2ccccc2)CC1	?	1	2%	i	0%	10
Cc1ccc(NC(=O)C2SC(=Nc3ccccc3)C(C(=O)Nc3ccc(Cl)cc3)=C2N)cc1 (stereo unspecified)	-26%	-2	2%	i	26%	4
COc1cc(/C=N/NC(=O)c2ccccn2)ccc1OC(=O)c1ccc(Br)cc1	4%	37*	2%	i	29%	4
CCCc1nn2c(=O)cc(COC(=O)c3ccc4c(c3)OCO4)nc2s1	7%	-2	6%	i	-7%	.
c1ccc(CCNCC2COc3ccccc3O2)cc1 (stereo unspecified)	1%	-3	-6%	i	15%	-85*
O=C(C[N+]12CN3CN(CN(C3)C1)C2)c1ccc(-c2ccccc2)cc1	1%	.	-28%	.	.	.
COc1cccc(C2(CC(=O)N3CCC(c4nc5ccc(F)cc5[nH]4)CC3)CC(=O)N(C)C2=O)c1 (stereo unspecified)	.	.	.	i	.	.
COc1cc(NC(=O)CN2C(=O)CN(C)C2=O)c(C)cc1[N+](=O)[O-]	0%	-5	6%	i	2%	-23
COc1ccc(/C=C/c2ccnc3ccccc23)cc1	?	.	-32%	.	.	.
CC(C)CNC(=S)NNC(=O)c1csc2c1CCC(C)C2 (stereo unspecified)	-1%	-34	-4%	i	-11%	-55*
CCOC(=O)C1(CC2CC2)CCN(Cc2ccc(C(=O)OC)cc2)CC1	-12%	-22	-28%	i	.	-120*
O=S1(=O)CCO[C@H]2CCCC[C@@H]2N1Cc1ccccc1	-9%	.	-24%	.	.	.
OCCCn1c(-c2ccc(F)cc2)csc1=Nc1ccc(F)cc1	?	-17	-40%	?	-1%	.
COc1ccc2ccccc2c1CN1CCN(C)CC1	-11%	-9	0%	i	11%	-82*
COc1ccccc1N1CCN(CC(=O)Nc2ccc3c(c2)OCCO3)CC1	?	-17	-17%	i	4%	-27
Cc1cccc(CS(=O)(=O)c2ncc(Cl)c(C(=O)Nc3nnc(C(C)C)s3)n2)c1	11µM*	-20	11µM*!	28µM*	-35%	-62*
CC(C)c1cc(C(=O)NNC(=S)NC2CCCCC2)cs1	0%	-20	-16%	i	14%	-53*
COc1ccccc1C(=O)NCCC(=O)NC(C)c1ccc(-n2ccnc2)cc1 (stereo unspecified)	-13%	1	1%	i	-13%	27
Cc1[nH]c(-c2ccc(F)cc2)cc1C(=O)N1CCN(c2cccc(Cl)c2)CC1	25µM*	4	-81%	?	?	?
CCO[C@H]1OC(C(=O)O)=C[C@@H](c2cn(C(C)=O)c3ccccc23)[C@@H]1CCCO	9%	7	0%	i	2%	-5
Cc1ccc(Nc2nc(N)c3ccccc3n2)cc1Cl	?	12	-78%	?	.	6
CCOC(=O)C=C[C@H](C[C@@H]1CCNC1=O)NC(=O)[C@@H](CC(=O)[C@@H](NC(=O)c1cc(C)on1)C(C)C)Cc1ccc(F)cc1	.	.	.	.	13%	.
Fc1ccc(-c2nc3ccc(Cl)cn3c2Cc2ccccc2C(F)(F)F)cc1	13µM*	-9	-42%	i	68%	-5
SMILES	TGFb inhibitor	DRD3 agonist	HepG2 tox	ATXN viability	ATXN2 expr inh	D3 antag
CC1CCN(S(=O)(=O)c2cn(CC(=O)Nc3cccc(C(F)(F)F)c3)c(=O)c3ccccc23)CC1	13µM*	4	-32%	?	-29%	.
Cc1oc(-c2ccccc2Cl)nc1CS(=O)(=O)CC(=O)NC(C)CCc1ccccc1 (stereo unspecified)	10µM*	-7	-14%	?	?	.
Cc1cc(F)ccc1S(=O)(=O)Nc1ccccc1C(=O)Nc1ccccc1-c1nc2ccccc2[nH]1	?	23	7.9µM*	.	?	51
COc1ccc(-c2cc(-c3nnc(COC(=O)C4CC4C)o3)c3ccccc3n2)cc1OC (stereo unspecified)	4%	50*	0%	i	-2%	34
COc1ccc(/C=C/CN2CCCC(CCC(=O)NCc3ccc(F)c(F)c3)C2)cc1 (stereo unspecified)	?	-32	-38%	.	-32%	-55*
CCC1CCCCN1S(=O)(=O)c1ccc(NC(=O)c2cc(=O)c3c(C)cc(C)cc3o2)cc1 (stereo unspecified)	-3%	3	-39%	i	3%	.
CCN(CC)CCOC(c1ccccc1)c1ccc(C)cc1 (stereo unspecified)	-9%	-7	-47%	i	-20%	-28
CSc1ccc(CCNC(=O)CCc2c(C)nc3cc(-c4ccccc4)nn3c2C)cc1	-13%	-5	-5%	i	-32%	.
COc1cc(CN2CCCC(n3cc(C(=O)N4CCCC4)nn3)C2)cc(OC)c1 (stereo unspecified)	.	.	.	i	.	.
O=C(C[N+]12CCCc3cccc(c31)CCC2)c1ccc2ccc3cccc4ccc1c2c34	-11%	.	5%	.	.	.
Cc1cccc(Nc2nc(N)nc(CN3CCN(c4ccccc4F)CC3)n2)c1	-22%	1	-16%	i	-3%	-53*
CCOC(=O)c1ccccc1NC(=O)CSc1nnnn1C1CCCCC1	-9%	-30	-16%	i	6%	-77*
O=S(=O)(c1ccccc1C(F)(F)F)N1CCN(c2nc(-c3ccccc3)nc3ccccc23)CC1	-6%	.	-2%	.	.	.
Cc1ccc(N(C(=O)c2nsc(Cl)c2Cl)C(C(=O)NC2CCCC2)c2ccc(O)cc2)cc1C (stereo unspecified)	?	-31	3%	i	-37%	-52*
O=C(Cn1ncc(Cl)c(Cl)c1=O)N1CCN(Cc2ccccc2)CC1	?	-7	-47%	.	?	-63*
